Compound activity: PubChem BioAssay, several laboratories
CYP2C19 activ = activators of human cytochrome P450 2C19; recombinant CYP2C19, luciferin-H EGE luminescence; active compounds read high; 0 = fully inhibited enzyme, 1 = untreated enzyme; activation factor at 5 µM; 96,000 tested, under 10 active; AID 1025;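 active = activation factor of at least 2 at 5 µM in the primary screen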;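 note: 0 = wells with 2.5 mM tranylcypromine and 1 = vehicle-only wells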
Cav3 T inh = blocks human Cav3.2 T-type calcium channel; O95180; Cav3.2-expressing cells, Fluo-4 calcium fluorescence FDSS; active compounds read low; B-score at 10 µM; actives 4% (n = 100,000); AID 449739;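 active = single-dose well whose peak fluorescence ratio is a statistical outlier from its plate by either plate-standardised score or position-corrected B-score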
CYP2C9 activ = activators of human CYP2C9; P11712; recombinant CYP2C9, luciferin-H conversion, luminescence; active compounds read high; factor 1 = untreated enzyme, 0 = blocked; activation factor at 5 µM; actives 1.4% (n = 96,000); AID 1024;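 active = activation factor of 2 or more for CYP2C9 at a 5 µM dose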;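 note: 0 = sulfaphenazole-blocked wells and 1 = vehicle-only wells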
Target sequence (P11712 whole entry, looked up): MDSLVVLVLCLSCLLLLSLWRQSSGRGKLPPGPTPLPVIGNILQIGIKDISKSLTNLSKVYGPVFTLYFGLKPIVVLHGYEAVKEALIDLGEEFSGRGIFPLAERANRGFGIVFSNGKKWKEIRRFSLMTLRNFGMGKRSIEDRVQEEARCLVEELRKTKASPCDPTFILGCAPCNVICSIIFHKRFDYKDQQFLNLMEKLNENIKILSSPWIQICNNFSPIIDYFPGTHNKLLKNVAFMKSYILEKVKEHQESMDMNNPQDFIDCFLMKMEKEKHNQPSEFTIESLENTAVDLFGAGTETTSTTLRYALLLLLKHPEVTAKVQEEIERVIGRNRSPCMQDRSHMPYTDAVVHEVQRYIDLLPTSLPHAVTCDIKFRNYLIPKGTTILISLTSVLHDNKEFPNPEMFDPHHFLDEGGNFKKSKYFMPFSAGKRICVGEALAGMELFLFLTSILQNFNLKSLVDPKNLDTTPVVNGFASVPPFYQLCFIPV
CYP2C9 inh = inhibitors of human CYP2C9 | P11712 | CYP2C9 Supersomes, luciferin-H conversion, luminescence | inhibition, % at 5 µM | actives 20% (n = 96,000);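 active = blocking of liver enzyme CYP2C9 beyond about 50% at 5 µM, limit read from the data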
CYP2C19 inhib = human CYP2C19 inhibition. actives 21% (n = 96,000). CYP2C19 Supersomes, luciferin-H EGE luminescence, 30 min. inhibition, % at 5 µM. AID 778. P33261;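 active = CYP2C19 inhibition above a set limit at 5 µM in the primary screen, cut at about 50% in these data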;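 note: plate controls were negative control wells for no effect and 2.5 mM tranylcypromine positive control for full effect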
* marks the source's active call; other numbers are inactive results; · = no result shown. This is a sample that favours compounds with a hit; in the whole collection about 27% have one here.

SMILES	CYP2C19 activ	Cav3 T inh	CYP2C9 activ	CYP2C9 inh	CYP2C19 inhib
Cc1nc2sc(C(c3ccco3)N3CC(C)OC(C)C3)c(O)n2n1 (stereo unspecified)	1	-0.86	1.1	-14	3
CCC(C)C(=O)Nc1nc(C)c(-c2csc(Nc3ccc(Cl)cc3)n2)s1 (stereo unspecified)	0.6	-0.024	0.4	58*	40
Cc1ncc([N+](=O)[O-])n1CCOC(=O)c1ccc(Cl)cc1Cl	0.5	-0.46	0.8	22	51*
COc1ccc(N2CCN(C(CNC(=O)c3cccc(Cl)c3)c3cccnc3)CC2)cc1 (stereo unspecified)	0.7	0.24	0.4	56*	34
N#CC1=C(SCC(=O)c2cc3ccccc3oc2=O)NC(=O)C(C#N)C12CCCC2 (stereo unspecified)	0.5	-3.3	0.1	88*	52*
N#CC1=C(Nc2ccccc2)SC=C(c2ccc(F)cc2)N=C1N1CCOCC1	1	·	0.9	11	-2
CCc1nnc(NC(=O)CSc2ncnc3c2oc2ccccc23)s1	0.7	-0.31	0.2	77*	25
Cc1cc(C(=O)OCC(=O)Nc2ccc(S(=O)(=O)N3CCOCC3)cc2)c(C)o1	0.7	-1.1	0.3	73*	29
C=CCOc1nc(N2CCCC2)nc(N2CCCC2)n1	1	-0.15	1	-1	0
O=c1cc(-c2ccccc2)nc2nc(COc3ccccc3)[nH]n12	1	-1.4	0.7	28	5
CS(=O)(=O)N(CC(=O)Nc1ccccc1)Cc1ccc(Cl)cc1	0	-0.4	0.1	89*	96*
Cc1cccc(C)c1OCC(=O)Nc1ncn[nH]1	0.4	0.95	1	1	63*
CCN(CC)S(=O)(=O)c1cc(C(=O)OC)ccc1Cl	0.4	-0.12	1	4	62*
COc1ccc(C(CC(=O)c2ccc(O)cc2)S(=O)(=O)c2ccc(C)cc2)cc1 (stereo unspecified)	0.3	-0.14	0.1	88*	71*
CC(C)OC(=O)c1nnn(-c2nonc2N)c1CN1CCCCCC1	0.9	-2	0.9	15	5
COc1cc(-c2nnc(SCc3ccccc3Cl)o2)cc(OC)c1OC	0.6	·	0.7	30	45
O=C(CCc1ccc(S(=O)(=O)NCc2ccccc2)cc1)N1CCN(Cc2ccc3c(c2)OCO3)CC1	0.5	-0.7	0.4	65*	47
O=C(Cn1c(=O)oc2ccccc21)c1ccccc1	0.1	·	0.7	25	93*
CC(C)CN1C(=O)NC(NC(=O)c2cccnc2)(C(F)(F)F)C1=O (stereo unspecified)	0.9	-3	1	1	9
COC(=O)C(C)(C(=O)OC)c1ccccc1[N+](=O)[O-]	0.9	-0.59	0.9	7	8
Cc1c(C#N)c2ncnc(-c3ccccc3)c2n1-c1ccccc1	0.8	-0.95	1.1	-10	16
CC1CCN(c2ccccc2NC(=O)c2ccc(F)cc2)CC1	0.9	-3.5	0.8	22	7
O=C(CSc1nc2ccccc2c(=O)n1-c1ccc(F)cc1)NCc1ccco1	0.6	-0.97	0.8	19	35
NC(=O)[C@H]1CC2(CC(c3cccc(NC(=O)[C@H]4CCC(=O)N4)c3)=NO2)CN1C(=O)c1cc([N+](=O)[O-])cc([N+](=O)[O-])c1 (stereo partly specified)	·	0.33	·	·	·
CCOC(=O)C1C(=O)NC(N2CCCCC2)=NC1c1ccco1 (stereo unspecified)	1.2	-0.15	1.1	-11	-22
SMILES	CYP2C19 activ	Cav3 T inh	CYP2C9 activ	CYP2C9 inh	CYP2C19 inhib
O=C1CC(Cc2ccccc2)C(=O)N1CCc1ccc2c(c1)OCO2 (stereo unspecified)	0.1	-1.4	0.8	23	86*
Cc1ccc(S(=O)(=O)N2CCC(=O)N(C(COCc3cccc(C(F)(F)F)c3)C(C)C)CC2)cc1 (stereo unspecified)	·	-0.61	·	·	·
COc1ccc(S(=O)(=O)Cc2ccccc2)cc1N	0.4	-0.86	2.2*	-120	62*
C=CCN(C(=O)CN1CCOCC1)c1nc(C)c(-c2ccccc2)s1	0.3	-3.4	0.7	32	70*
O=C1CC(C(=O)Nc2cccc3ccccc23)C2(CCCC2)O1 (stereo unspecified)	0.8	-0.38	1	1	16
CCO/C=C/C(O)(CNC(=O)COc1ccccc1F)C(F)(F)F (stereo unspecified)	0.2	0.61	0.7	26	85*
COc1cccc(NC(=O)Cn2c(=O)oc3ccccc32)c1	0.3	0.96	0.6	38	68*
COc1ccc(-c2nnc(SCC(=O)N3CCOCC3)o2)cc1	1	0.72	1	1	4
O=c1oc2ccccc2cc1-c1nnc(-c2cccc(Br)c2)o1	0.9	-0.41	1.5	-47	9
Cn1nc(-c2ccccc2)c(CSc2ccccc2Cl)c1Cl	0.6	-0.88	0.8	24	36
COc1ccc(OC)c(-c2nc(C(N)=O)c3[nH]c(=O)n(-c4ccc(F)cc4)c3n2)c1	0.8	·	0.5	54*	18
O=C(CSc1nnc(-c2ccc(F)cc2)o1)Nc1ccc(S(=O)(=O)N2CCCC2)cc1	0.9	0.34	0.8	18	6
CCN(CC)c1ccc2cc(-c3nc4ccccc4n3C)c(=O)oc2c1	1	-1.4	1.3	-33	3
Cc1cc(C(=O)N[C@H](c2ccccc2)[C@@]2(C)C[C@@H]2[C@@H](C)C(=O)Nc2ccc3ccccc3c2)no1	·	-0.034	·	·	·
Cc1cccc(NC(=O)N2CCCC2C(=O)NCc2cccs2)c1 (stereo unspecified)	0.5	0.049	0.9	10	45
CCNC(=O)NC1(C(=O)Nc2ccc3c(c2)OCCO3)CCCCC1	1	0.00047	1	3	0
CC(=O)NCCn1c(SCc2cc(F)ccc2F)nc2ccccc2c1=O	0.2	0.067	0	99*	76*
CCc1c(C(C)S(=O)(=O)c2ccc(C)cc2)[nH]c(=O)n1-c1ccc(C)cc1 (stereo unspecified)	0.4	0.43	0.8	19	59*
CCOC(=O)/C=C1\SCC(=O)N1CC(=O)Nc1ccccc1OC(F)F	0	1	0.6	38	96*
C/C(CC(=O)Nc1ccccc1-c1ccccc1)=N\NC(=O)COc1ccc(C)cc1Br	0.5	-6.5*	0.6	36	50
CN(C)c1ccc(-c2nnn(Cc3ccccc3Br)n2)cc1	0	0.05	1.4	-36	96*
O=c1[nH]c(NCc2ccccc2)nc2c1CCCC2	0.9	0.34	0.7	26	6
CN(Cc1c(O)ccc2c1oc(=O)c1ccccc12)C1CCCCC1	0.5	-1.5	0.7	26	50*
COC(=O)c1nnn(CC(=O)Nc2cc(Cl)ccc2C)c1C(=O)OC	0.4	-1.1	0.5	54*	55*
COc1cc(C2C(C#N)=C(N)Oc3cc(C)oc(=O)c32)cc2c1OCO2 (stereo unspecified)	0.8	-1	0.5	54*	20
